# High-throughput results from PubChem.
# A selection: hits, their analogues and other compounds. The true share with any hit is near 2.2%.
# MRP reversal: reverses drug resistance mediated by MRP | H69AR cells + 2 uM doxorubicin, CellTiter-Glo, 72 h | differential viability (reversal), % at 10 µM | actives 0.04% (n = 85,000);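 active = viability drop by adding the cancer drug above about 55%, with treated viability meeting a 40% cutoff, limit read from the data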;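 note: viability without doxorubicin minus viability with 2 µM doxorubicin for each compound; larger differential means the compound sensitizes cells more to doxorubicin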
# LYP act: LYP (human) phosphatase activation. actives 0.11% (n = 96,000). AID 697. activation, % at 2 µM. recombinant LYP, DiFMUP fluorescence; 0 = plate median, 100 = signal doubled. Q9Y2R2;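 active = activation at 2 µM above a set limit, the mean plus 5 SD, cut at about 37% in these data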
# Target sequence (Q9Y2R2 whole entry, looked up): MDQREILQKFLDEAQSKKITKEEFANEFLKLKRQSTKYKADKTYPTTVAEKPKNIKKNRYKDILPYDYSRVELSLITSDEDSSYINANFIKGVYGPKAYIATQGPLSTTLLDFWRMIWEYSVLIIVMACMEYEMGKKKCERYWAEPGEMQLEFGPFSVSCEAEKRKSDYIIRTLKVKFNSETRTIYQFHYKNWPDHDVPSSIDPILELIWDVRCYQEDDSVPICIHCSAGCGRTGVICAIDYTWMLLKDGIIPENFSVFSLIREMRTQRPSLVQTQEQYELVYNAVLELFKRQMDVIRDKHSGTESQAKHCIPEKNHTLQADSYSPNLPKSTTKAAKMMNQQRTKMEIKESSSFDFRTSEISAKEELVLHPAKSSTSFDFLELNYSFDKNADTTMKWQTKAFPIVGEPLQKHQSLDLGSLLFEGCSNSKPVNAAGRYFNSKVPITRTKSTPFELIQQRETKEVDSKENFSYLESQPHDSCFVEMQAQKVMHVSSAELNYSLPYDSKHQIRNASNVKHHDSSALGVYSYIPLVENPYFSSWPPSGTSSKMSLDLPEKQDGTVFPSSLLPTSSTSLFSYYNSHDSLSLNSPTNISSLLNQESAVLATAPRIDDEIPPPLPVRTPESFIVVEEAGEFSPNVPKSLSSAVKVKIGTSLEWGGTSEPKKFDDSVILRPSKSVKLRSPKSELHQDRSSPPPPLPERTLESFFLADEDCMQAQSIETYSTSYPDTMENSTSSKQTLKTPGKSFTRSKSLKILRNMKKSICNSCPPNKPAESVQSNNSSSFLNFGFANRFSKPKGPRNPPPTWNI
# PTPN22 inh 2: blocks human PTPN22 phosphatase activity; actives 0.21% (n = 96,000); recombinant LYP catalytic domain, DiFMUP fluorescence; inhibition, % at 2 µM; AID 640; Q9Y2R2;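 active = inhibition at 2 µM at or above a set limit, the screen mean plus 3 SD, cut at about 24% in these data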;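 note: 0% = DMSO with enzyme and 100% = enzyme fully blocked by orthovanadate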
# FAK inh: inhibitors of human focal adhesion kinase; Q05397; biochemical FAK kinase activity assay; inhibition, %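 (tested at 7 µM)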; actives 0.84% (n = 97,000); AID 727; in the data active = inhibition above about 19%;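 note: 0% = DMSO and 100% = reference compound high control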
# MRP-1 activ: MRP-1 activation; H69AR cells + doxorubicin, viability rescue, CellTiter-Glo; viability increase, % at 10 µM; actives 0.61% (n = 140,000);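 active = viability gain under doxorubicin at or above a set limit, the compound median plus 3 SD, cut at about 4.7% in these data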;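 note: MRP-1 overexpressing cells given doxorubicin 25 µM after compound pretreatment; 18-22 h compound pretreatment then 72 h with doxorubicin before readout; 0% = doxorubicin-only wells and 100% = vehicle-treated cells without doxorubicin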
# PLAP act: activates human placental alkaline phosphatase; actives 1.2% (n = 96,000); P05187; activation fold at 20 µM; purified PLAP enzyme, luminescent substrate read-out; stronger effect = higher value; AID 696; in the data active = activation fold above about 2
# * hit, by the source's call; · = no result given.
SMILES,MRP reversal,LYP act,PTPN22 inh 2,FAK inh,MRP-1 activ,PLAP act
O=C(Oc1ccc(N(Cc2cccs2)C2=NS(=O)(=O)c3ccccc32)cc1)c1ccccc1F,-8,-7,6,1,0,0.9
c1ccc(-c2cc(-c3nnc4n3N=C(c3ccc5ccccc5c3)CS4)[nH]n2)cc1,·,-26,30*,1,-7,1.7
O=C(O)C1CCCCC1C(=O)NCCc1ccc(Cl)cc1 (stereo not given),-3,10,-5,-3,2,1.1
CCOC(=O)Cc1[nH]nc2c1C(c1cccc(OC)c1OC)C(C#N)=C(N)O2 (stereo not given),12,·,·,·,-1,2.2*
Cc1scc(C(=O)NNC(=S)NCC2CCCO2)c1C (stereo not given),·,-7,10,-1,1,2.2*
CC(/C=C1\SC(=S)N(NC(=O)c2ccc(C)cc2)C1=O)=C\c1ccccc1,·,-2,4,2,0,0.9
CC(C)CN(CC(C)C)C(=O)CCCC(=O)N(CC(C)C)CC(C)C,·,·,·,·,-3,·
COc1ccc2cnn(CCOc3cc(C)ccc3C(C)C)c(=O)c2c1OC,·,·,·,·,-3,·
Cc1cc(=O)n(-c2ccc3ccccc3n2)[nH]1,4,4,0,-2,-3,2.3*
Cc1cc([N+](=O)[O-])nn1CC(=O)N1c2ccccc2CC1C (stereo not given),·,·,·,·,-1,·
Cc1ccc(NC(=O)CSc2nc(O)cc(=O)n2C)cc1,-9,-2,-2,1,8.5*,1
CC(O)c1nc2ccccc2n1C/C=C/c1ccccc1 (stereo not given),12,4,-5,-1,-1,1.7
Cc1cccc(NC(=S)NCc2ccco2)c1C,·,·,·,·,-4,·
Cc1ccccc1S(=O)(=O)Nc1cccnc1,-7,0,-1,-7,0,·
C=CCc1c(C)nc(-c2ccccc2)nc1N/N=C(\C)c1ccc(N)cc1,·,·,·,·,5.7*,·
CC(C)C(NC(=S)Nc1ccccc1)C(=O)O (stereo not given),·,·,·,·,-1,·
Cc1c(C(=O)N2CCOCC2)sc2ncnc(N3CCc4ccccc4C3)c12,-18,2,-5,3,-2,1.2
COc1cccc(CSc2nnc(CSc3nc4nc(C)cc(C)n4n3)s2)c1,·,0,-1,2,-2,2.1*
Clc1cccc(/C=N/Nc2nc(Cl)nc3ccccc23)c1,·,-3,2,3,-2,1.7
Cc1ccc(NC(=O)CSc2nnc(C)n2-c2ccccc2)cc1,1,2,-3,0,6.8*,·
c1ccc(-c2nnc(CSc3nc4ccccc4[nH]3)o2)cc1,·,10,-12,-6,-2,2.2*
Cc1nc(C#N)c(N/N=C/c2c(F)cccc2Cl)o1,·,·,·,·,-3,·
Cc1ccc(/C=C2\SC(N3CCN(C(c4ccccc4)c4ccccc4)CC3)=NC2=O)o1,·,·,·,·,-1,·
CCOC(=O)C(CC)Sc1nc2c(c(=O)[nH]c(=O)n2C)n1CCc1ccccc1 (stereo not given),-4,-2,1,2,-3,2.8*
O=C(CSCc1ccc(Cl)cc1)N/N=C/c1c(Cl)cccc1Cl,·,·,·,·,2,·
SMILES,MRP reversal,LYP act,PTPN22 inh 2,FAK inh,MRP-1 activ,PLAP act
Cc1ccc(S(=O)(=O)N(CCCO)CC(O)CON=C2c3ccccc3-c3ccccc32)cc1 (stereo not given),·,·,·,·,-5,·
Cc1onc(-c2ccccc2Cl)c1C(=O)OCC(=O)Nc1ccc2c(c1)OCO2,11,·,·,·,5.7*,1.2
CCOc1ccc(-c2csc(N)c2C(=O)OC)cc1,-4,-29,30*,-3,-1,1.5
Cc1c(NC(=O)C(C)OC(=O)c2ccc(Cl)nc2)c(=O)n(-c2ccccc2)n1C (stereo not given),·,·,·,·,-1,·
Cc1ccc(OCc2nc(-c3ccccn3)n[nH]2)cc1,-25,-6,7,1,2,2.6*
CCCCCCC1CC(CSc2ncn[nH]2)OC1=O (stereo not given),1,1,-1,0,7.2*,·
C=CCOc1ccc(Br)cc1CNCCCN1CCOCC1,·,·,·,·,-3,·
CC(O)CNc1nc2ccccc2n1-c1ncnc2sc3c(c12)CCC3 (stereo not given),-38,-2,1,3,-3,2.7*
CC1=CC(c2ccc(Cl)cc2)n2nc(NC(=O)c3ccccc3)nc2N1 (stereo not given),3,5,-3,-2,-1,2.3*
CCc1nnc(NC(=O)C(C)N2C(=O)C3C4C=CC(C4)C3C2=O)s1 (stereo not given),15,14,-16,3,8.2*,1
COc1ccc(C(=O)/C=C/Nc2ccc(S(=O)(=O)Nc3onc(C)c3C)cc2)cc1,·,·,·,·,-1,·
CCn1c(COc2ccc(Cl)cc2)nnc1SC1CCc2ccccc2C1=O (stereo not given),·,·,·,·,7.1*,·
NC1=NC2(CCC(c3ccccc3)CC2)n2c(nc3ccccc32)N1 (stereo not given),-11,-11,11,-3,-3,2.8*
Cc1ccc(-n2c(C)nnc2SCC(=O)Nc2ccccc2)cc1,8,10,-10,1,5.9*,·
Cc1c(Nc2ncnc3nc[nH]c23)c(=O)n(-c2ccccc2)n1C,-13,·,·,·,-2,1
CCOC(=O)c1ccc(Nc2cc(C)nc3ncnn23)cc1,6,-5,2,-3,0,2*
CCOC(=O)c1ccc(N2C(=O)c3n[nH]c(C)c3C2c2ccc(OC)c(OC)c2)cc1 (stereo not given),-16,3,-6,13,2,·
C=CCNC(=S)NNC(=O)C(CCC(C)C)CC(C)(C)O (stereo not given),5,-6,6,0,-1,2.7*
CSc1ncccc1C(=O)Nc1nc2c(C)cccc2s1,·,·,·,·,1,·
O=C(NNC(=S)Nc1ccccc1)c1ccncc1,·,-15,17,3,-3,2*
Cc1nnc2sc(-c3ccc(NC(=O)c4ccc(-c5ccc(Cl)cc5Cl)o4)cc3)nn12,-5,-32,32*,28*,·,·
Cc1c(NC(=O)C(=O)/C=C(\O)c2ccc(Br)cc2)c(=O)n(-c2ccccc2)n1C,·,·,·,·,4,·
Cc1ccc2[nH]c(=O)c(C(c3nnnn3C3CCCC3)N3CCCc4ccccc43)cc2c1 (stereo not given),-20,-2,-1,4,19*,·
Cc1cnn(CCC(=O)NNC(=S)Nc2cccc(Cl)c2)c1,·,32,-25,-1,-2,1.6
